Screening data: PubChem BioAssay, National Center for Advancing Translational Sciences (NCATS)
Hits are enriched below; roughly 14% of the tested compounds scored in any of these assays.
HCMV antiviral: qHTS Assay for inhibitors of the human cytomegalovirus (HCMV). AID 1259415, 2018. activity change, negative = inhibition, % at 57.5 µM. HFF cells, HCMV-luciferase reporter, 72 h; active compounds read low. 410,000 tested, 4.5% active; in the data active means activity change below about -60%; inconclusive means no clear call, values can overlap the other calls; inactive means above about -39%
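Inhibition of viral replication was scored as loss of reporter luminescence in HFFs infected with HCMV-luciferase (MOI 1 PFU/cell) for 72 h; compounds tested at 2 doses, normalized to buffer and Salinomycin controls.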
HCV inh: qHTS Assay for Inhibitors of Hepatitis C Virus (HCV). Huh7.5.1 HCVcc-Cre infection, luciferase reporter, 44 h. Potency, µM (series often up to 41.8 µM), for inactives: top-dose activity change, negative = inhibition, hits mostly inhibitors. 340,000 tested, 3.4% active. AID 651820, 2012; further: potency means the concentration at half of the fitted maximal effect
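Infectious HCV cell culture screen: compound-treated cells (1,000/well, pre-plated 4 h) are infected with HCVcc-Cre at roughly 0.5 moi and grown 44 h. Infection is quantified by luciferase signal after 15 min substrate incubation at room temperature.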
Pf growth 96h: Primary qHTS for delayed death inhibitors of the malarial parasite plastid, 96 hour incubation | P. falciparum luciferase reporter growth, 96 h | AID 504834, 2011 | 320,000 tested, 6.9% active | Potency, µM (highest dose often 28.7 µM), without a hit: top-dose activity change, negative = inhibition, hits mostly inhibitors; further: potency means the concentration at half of the fitted maximal effect
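Delayed-death screen, second-generation endpoint: infected erythrocytes, 2% hematocrit, 0.05% parasitemia final; 96 hours at 37 C, 5% CO2; luciferase detection reagent; luminescence decrease equals reduced growth.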
LASV entry inh: qHTS for Inhibitors of binding or entry into cells for Lassa Virus. 300,000 tested, 1.2% active. Lassa virus pseudotype entry inhibition, cell reporter. AID 540256, 2011. Potency, µM (titrated, usually from 37.9 µM), for inactives: top-dose activity change, negative = inhibition, usual class: inhibitors; calls by dose curve; tested in HEK293 cells; further: potency means the concentration at half of the fitted maximal effect; nearly all actives have a fitted effect of over 50% in size
Pf growth 48h: Primary qHTS for delayed death inhibitors of the malarial parasite plastid, 48 hour incubation. P. falciparum luciferase growth in erythrocytes, 48 h. Potency, µM (titrated, usually from 28.7 µM), without a hit: at the top dose activity change, negative = inhibition, actives largely listed as inhibitors. 310,000 tested, 5.9% active. AID 504832, 2011; further: potency means the concentration at half of the fitted maximal effect
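In quantitative HTS format, infected erythrocytes bearing luciferase-reporter parasites were treated for a single generation at 37 C. Luminescence after adding detection reagent served as the growth measure.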
MARV entry inh: qHTS for inhibitors of binding or entry into cells for Marburg Virus. AID 540276, 2011. Potency, µM (doses to about 37.8 µM), without a hit: top-dose activity change, negative = inhibition, most hits filed as inhibitors. 300,000 tested, 1.8% active. Marburg virus pseudotyped entry inhibition, cell reporter; calls by dose curve; tested in HEK293 cells; further: potency means the concentration at half of the fitted maximal effect
Numbers without * were called inactive; u = inconclusive; x = no result shown; [ ] = dose if it differs, or a comment. Unless noted, the call rests on the fitted dose curve; in most records, active means well fitted inhibition curve with a large enough effect; inconclusive means small, poorly fitted or top-dose-only effect, or another doubt; inactive means no such curve, though single readings can be large or run the other way. On the % scale 0 is the no-effect control and ±100 the full control effect.

SMILES	HCMV antiviral	HCV inh	Pf growth 96h	LASV entry inh	Pf growth 48h	MARV entry inh
Cc1ccc(C(CC(=O)Nc2ccc(F)c(Cl)c2)N2Cc3ccccc3C2=O)cc1 (stereo unspecified)	-104.3*	x	x	4.2%[46.1 µM]	x	x
c1ccc2c(-c3cc(NCc4ccncc4)n4nccc4n3)cccc2c1	12.6	x	x	x	x	x
COc1ccccc1C(CNC(=O)c1ccc(NS(=O)(=O)c2ccc3c(c2)OCCO3)cc1)N(C)C (stereo unspecified)	0.4	-8.4%	11.7µM*	14.9%	u	-22.9%
CCOc1cc(C(=O)Nc2ccc3oc(-c4ccc(CC)cc4)nc3c2)cc(OCC)c1OCC	-26.9	x	x	-3.9%[46.1 µM]	x	x
CCCCCc1cc(=O)oc2c(C(CCN(CC)CC)c3cc(OC)c(OC)c(OC)c3)c(OC)cc(OC)c12 (stereo unspecified)	u	u	3.7µM*	x	13.1µM*	x
Cc1cccc(OCc2cc(=O)n3c4c(sc3n2)CCCC4)c1C	11.1	x	x	-8.1%[46.1 µM]	x	6.3%[46.1 µM]
Cc1cc2[nH]c(=O)c(=O)[nH]c2cc1S(=O)(=O)N1CCN(c2cccc(C)c2C)CC1	6.8	20.9%	4.65µM*	3.2%[46.1 µM]	u	x
CCOC(=O)N1CCN(C(=O)c2ccccc2NC(C)=O)CC1	1.8	3.3%	6.3%	-7.4%	-72.1%	7.3%[46.1 µM]
Cc1ccc(-c2csc3ncnc(N4CCN(c5ccccc5O)CC4)c23)cc1	-38.1	u	10.4µM*	u	9.28µM*	u
Cc1oc2c(CN3CCCCC3)c(O)ccc2c(=O)c1-c1ccc(Br)cc1	23.8	-2.1%	1.17µM*	-9.4%[46.1 µM]	u	5.3%[46.1 µM]
Cc1cnc(NS(=O)(=O)c2ccc(N)cc2)nc1-c1ccccc1O	36.4	x	x	x	x	x
COC(=O)C1C[C@@]23C(=NN=C(SC)C2N(C)c2ccc(OC)cc23)N1C(C)=O (stereo partly specified)	x	x	x	u	x	-33.2%[14.2 µM]
NS(=O)(=O)C#Cc1ccccc1	x	x	x	5.8µM*	x	u
Fc1ccc(-n2ncc3c(N4CCN(c5ccccc5F)CC4)ncnc32)cc1	-6.8	x	x	25.7%[46.1 µM]	x	x
O=C(Nc1ccc(S(=O)(=O)N2CCOCC2)cc1)c1ccc([N+](=O)[O-])s1	6.1	8.91µM*	u	u	u	-5.7%[46.1 µM]
CCN(Cc1ccccc1)C(=O)Cn1c(=O)cc(C)c2c(C)nn(-c3cccc(F)c3)c21	-10.4	x	x	-3.3%[46.1 µM]	x	x
COc1ccc(CNC(=O)c2c(Nc3ccccc3C)sc(C(=O)c3ccccc3)c2N)cc1	-37.4	x	x	u	x	x
CCOc1ccc(S(=O)(=O)N(CC)CC(=O)NCc2cccnc2)cc1	17.1	7.3%	11.7µM*	3.4%	8.4%	15.6%[46.1 µM]
O=c1oc2ccc(Cl)cc2cc1-c1nnc(Nc2cccc(C(F)(F)F)c2)s1	-64.2*	-6.2%	-5.7%	11.1%	17.2%	-0.5%
Cc1ccc2nc(NC(=O)CSCC(=O)OCC(=O)c3ccccc3)sc2c1	-27.9	1.7%	u	5.8µM*	u	u
O=C1CCSc2c1ccc1ccccc21	32.4	-20.8%	x	3.0%[46.1 µM]	x	3.9%
O=C(CSc1nc2c(c(=O)[nH]1)CCCC2)Nc1cccc(O)c1	-7.3	x	x	-18.0%[46.1 µM]	x	1.6%[46.1 µM]
COc1ccc(-c2[nH]c(-c3ccc(O)cc3)nc2-c2ccccc2)cc1	-23.8	x	x	u	x	u
O=C(CSc1nc2nn(-c3ccccc3)c(=O)c-2c2n1CCCCC2)NCCc1ccccc1	-34.0	u	u	x	u	-29.2%[46.1 µM]
Cc1ccsc1C(=O)OCC(=O)c1cc(C)n(C)c1C	0.0	-4.2%	x	x	x	x
SMILES	HCMV antiviral	HCV inh	Pf growth 96h	LASV entry inh	Pf growth 48h	MARV entry inh
N#CC1=C(N)NC(SCc2ccc(F)cc2)=C(C#N)C12CCCCC2	-26.2	u	u	u	u	7.94µM*
COCc1cc(C)nc(SCC(=O)Nc2cc3c(cc2C#N)OCO3)c1C#N	-32.0	10µM*	12.0%	1.6%	3.0%	-16.3%
CN1OC[C@@H]2CN(S(=O)(=O)c3cccc(C(F)(F)F)c3)[C@H](c3ccc(N4CCCCC4)cc3)C[C@@H]21	36.1	x	x	x	x	x
CC[C@@H](CCC=C(C)C)C(=O)N(Cc1ccccc1)c1ccccc1	-27.5	u	u	x	8.28µM*	x
O=C(Nc1cccc(NC(=O)c2ccc(-c3cccc(Br)c3)o2)c1)c1ccco1	-14.1	3.55µM*	210.5%	-27.5%	u	u
CCOc1ccc(CNC(=O)C2CCN(C(=O)N3CC(CC)Oc4ccc(C)cc43)CC2)cc1OC (stereo unspecified)	-21.7	x	x	u	x	x
O=C(Nc1ccccc1C(F)(F)F)c1noc2c1CCCC2	58.5	x	x	5.6%[46.1 µM]	x	u
Cc1ccc(C(OCC(O)CNC(C)c2ccccc2)c2ccccc2)cc1 (stereo unspecified)	-26.4	u	u	u	u	u
CC1(Cc2ccc3c(c2)OCO3)C(=O)Nc2c(Cl)ccc(Cl)c21 (stereo unspecified)	-68.4*	x	x	x	x	x
CCNC(=O)C1(C)CCCN1C(=O)c1c(F)cccc1F (stereo unspecified)	35.4	x	x	x	x	x
COc1ccc(C(=O)C=CNNC(=O)c2ccc(Cl)cc2)cc1	14.4	11.2µM*	3.5%	5.62µM*	u	u
CC(=O)c1ccccc1C(=O)N1CCC(CCC(=O)NCc2ccc(F)cc2)CC1	-29.0	x	x	x	x	x
Cc1cc(-c2csc(NC(=O)c3ccc(S(=O)(=O)N(C)C)cc3)n2)c(C)n1-c1ccccc1	-24.8	u	10.4µM*	u	u	1.26µM*
Cc1cc2ccccn2c1C(=O)c1ccc(NN)c([N+](=O)[O-])c1	u	-20.6%	u	u	u	8.91µM*
Cc1sc(NC(=O)c2ccco2)c(CN2CCN(c3ccccn3)CC2)c1C	x	u	8.1%	-9.2%	9.28µM*	u
Cc1c(C(=O)N(C)c2cccc(C(F)(F)F)c2)sc2nc3n(c(=O)c12)CCCCC3	-76.2*	x	x	3.8%[46.1 µM]	x	x
Cc1ccccc1OC(C)C(=O)Nc1cccnc1 (stereo unspecified)	-12.8	-2.1%	-19.3%	x	11.1%	x
Cc1nc(N2CCN(Cc3ccccc3)CC2)c(C#N)c2c1COC(C)(C)C2	u	11.2µM*	u	-13.9%	22.7%	-23.5%
